Experimental data from PubChem BioAssay AID720550 (National Center for Advancing Translational Sciences (NCATS), 2013).
Results filed as inconclusive are left out. A call without a number means that no potency is given here. The source made the active and inactive calls. The call rests on the fitted dose curve; in most records, active means well fitted curve in the direction sought with a large enough effect; inconclusive means small, poorly fitted or top-dose-only effect, or another doubt; inactive means no such curve, though single readings can be large or run the other way.

Experiment: qHTS for Inhibitors of Bloom's syndrome helicase (BLM): Thiazole Orange DNA Binding Counterscreen for SAR.
Details: fluorescence; Potency: Thiazole orange DNA displacement; series mostly up to 57.1 µM
In short: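 Compounds pintool-added to 50 nM unlabeled DNA with 100 nM thiazole orange; fluorescence (ex 480/em 530 nm) read after 15 min at room temperature. Dye displacement flags nonspecific DNA binders; inactivity is the desired outcome.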

SMILES	Potency
S=C(Nc1ccc(Cl)c(Cl)c1)Nc1nnc(-c2ccncc2)o1	inactive
O=C(Nc1ccc(Cl)c(Cl)c1)Nc1nnc(Br)s1	inactive
O=C(Nc1ccc2ccccc2c1)Nc1nnc(-c2ccncc2)o1	inactive
O=C(Nc1ccc(F)c(C(F)(F)F)c1)Nc1nc(-c2ccncc2)cs1	inactive
COc1ccc(NC(=O)Nc2ccc(-c3nc4ccccc4[nH]3)cc2)cc1OC	inactive
O=C(Nc1nnc(-c2ccncc2)s1)Nc1cc(C(F)(F)F)ccc1F	inactive
CC(C)(C)NC(=O)Nc1nnc(-c2ccncc2)s1	inactive
O=C(Nc1ccc(Cl)c([N+](=O)[O-])c1)Nc1nnc(-c2ccncc2)s1	0.513 µM (active)
O=C(Nc1ccc(Cl)c(Cl)c1)Nc1cccc(-c2ccncc2)n1	inactive
O=C(Nc1ccc(F)c(C(F)(F)F)c1)Nc1cccc(-c2ccncc2)n1	inactive
CC(=O)c1ccc(NC(=O)Nc2nnc(-c3ccncc3)s2)cc1	inactive
Cc1cc(NC(=O)Nc2cccc(-c3ccncc3)n2)ccc1Br	inactive
O=C(Nc1ccc2c(c1)OCCO2)Nc1nnc(-c2ccncc2)s1	inactive
O=C(Nc1ccc(Cl)c(Cl)c1)Nc1nnc(NC2CCNCC2)s1	inactive
Cc1cc(C)c(-c2nnc(NC(=O)Nc3ccc4ccccc4c3)s2)c(C)c1	inactive
O=C(Nc1ccc(-n2cncn2)c(C(F)(F)F)c1)Nc1nnc(-c2ccncc2)s1	inactive
Cc1cc(NC(=O)Nc2nnc(C3CCCCC3)s2)ccc1F	inactive
O=C(Nc1nnc(-c2ccncc2)s1)Oc1ccc2ccccc2c1	inactive
O=C(Nc1ccc(Cl)c(C(F)(F)F)c1)Nc1nnc(-c2ccncc2)s1	inactive
O=C(Nc1ccc(Cl)c(Cl)c1)Nc1nnc(N2CCNCC2)s1	inactive

SMILES	Potency
O=C(Nc1ccc(Cl)c(Cl)c1)Nc1nnc(C2CCCCC2)s1	inactive
COc1ccc(OC)c(-c2nnc(NC(=O)Nc3ccc4ccccc4c3)s2)c1	inactive
Cc1cc(NC(=O)Nc2nnc(C3CCCCC3)s2)ccc1Cl	inactive
Cc1cc(NC(=O)Nc2nnc(-c3ccncc3)s2)ccc1C#N	inactive
CCOc1ccc(NC(=O)Nc2ccc(-c3nc4ccccc4[nH]3)cc2)cc1	inactive
CCCCCCNC(=O)Nc1nnc(-c2ccncc2)s1	inactive
O=C(Nc1ccc2ccccc2c1)Nc1nnc(-c2ccc(Cl)cc2)s1	inactive
Cc1cc(NC(=O)Nc2nnc(C3CCCCC3)s2)ccc1Br	inactive
O=C(Nc1ccc(Cl)c(Cl)c1)Nc1nnc(-c2ccncc2)o1	inactive
N#CN/C(=N\c1nnc(-c2ccncc2)s1)Nc1ccc(F)c(C(F)(F)F)c1	inactive
O=c1c(Nc2ccc(Cl)c(Cl)c2)c(Nc2nnc(-c3ccncc3)s2)c1=O	4.57 µM (active)
O=C(Nc1cccc(C(=O)O)c1)Nc1nnc(-c2ccncc2)s1	inactive
O=C(Nc1ccc(-c2nc3ccccc3[nH]2)cc1)Nc1ccc2occc2c1	inactive
O=C(Nc1nnc(-c2ccncc2)s1)Nc1cccc2ccccc12	inactive
O=C(Nc1ccc(Cl)c(C(F)(F)F)c1)Nc1nnc(-c2cccnc2)s1	inactive
O=C(Nc1ccc2sccc2c1)Nc1nnc(-c2ccncc2)s1	inactive
Cc1cc(NC(=O)Nc2nnc(-c3cccnc3)s2)ccc1Cl	inactive
O=C(Nc1ccc2ccccc2c1)Nc1nnc(-c2ccncc2)s1	inactive
O=C(Nc1ccc(-n2cncn2)c(F)c1)Nc1nnc(-c2ccncc2)s1	inactive
